High-throughput results (PubChem)
A selection: hits, their analogues and other compounds. The true share with any hit is near 15%.
HCMV antiviral = qHTS Assay for inhibitors of the human cytomegalovirus (HCMV); AID 1259415, 2018; activity change, negative = inhibition, % at 57.5 µM; HFF cells, HCMV-luciferase reporter, 72 h; stronger effect = lower value; actives 4.5% (n = 410,000); in the data active means activity change below about -60%; inconclusive means no clear call, values can overlap the other calls; inactive means above about -39%; further: on the % scale 0 is the no-effect control and ±100 the full control effect
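Screen run at 2 compound doses on HFFs infected with reporter HCMV, MOI 1 PFU/cell. Luciferase activity from cell lysates at 72 h post infection gave inhibition relative to buffer-only and Salinomycin wells.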
Pf growth 48h = Primary qHTS for delayed death inhibitors of the malarial parasite plastid, 48 hour incubation. P. falciparum luciferase growth in erythrocytes, 48 h. Potency, µM (series often up to 28.7 µM), inactives show top-dose activity change, negative = inhibition, usual class: inhibitors. actives 5.9% (n = 310,000); further: potency means the concentration at half of the fitted maximal effect; on the % scale 0 is the no-effect control and ±100 the full control effect
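A one-generation exposure of luciferase-tagged malaria parasites in RPMI 1640/Albumax erythrocyte culture, 37 C and 5% CO2. Inhibition is inferred from decreased luminescence after adding detection reagent.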
Sm TGR block = qHTS Assay for the Inhibitors of Schistosoma Mansoni Peroxiredoxins; purified TGR, DTNB reduction, TNB absorbance 405 nm; Potency, µM (top dose mostly 114 µM), inactives show at the highest dose activity change, negative = inhibition, usual class: inhibitors; actives 3% (n = 360,000); AID 485364, 2010; further: potency means the concentration at half of the fitted maximal effect; on the % scale 0 is the no-effect control and ±100 the full control effect; nearly all actives have a fitted effect of over 60% in size
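Kinetic colorimetric format: TGR-catalysed, NADPH-driven DTNB reduction monitored via TNB absorbance. Enzyme dispensed at 20 nM; compound exposure 15 min at room temperature before reaction start.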
Pf growth 96h = Primary qHTS for delayed death inhibitors of the malarial parasite plastid, 96 hour incubation; P. falciparum luciferase reporter growth, 96 h; AID 504834, 2011; Potency, µM (highest dose often 28.7 µM), without a hit: top-dose activity change, negative = inhibition, hits mostly inhibitors; actives 6.9% (n = 320,000); further: potency means the concentration at half of the fitted maximal effect; on the % scale 0 is the no-effect control and ±100 the full control effect
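Readout is luminescence from an integrated firefly luciferase in P. falciparum. Red cells, 2% hematocrit and 0.05% parasitemia final, were cultured with compound through two parasite generations (96 hours) at 37 C, 5% CO2.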
SARS PLP yeast = qHTS of Yeast-based Assay for SARS-CoV PLP | S. cerevisiae expressing SARS-CoV PLpro, growth rescue | Potency, µM (doses to about 32.9 µM), for inactives: top-dose activity, positive = growth rescue, hits mostly activators | actives 0.19% (n = 330,000) | AID 485353, 2010; calls by dose curve; further: potency means the concentration at half of the fitted maximal effect; 0% is about no effect; nearly all actives have a fitted effect of over 55% in size
HCV inh = qHTS Assay for Inhibitors of Hepatitis C Virus (HCV). Huh7.5.1 HCVcc-Cre infection, luciferase reporter, 44 h. Potency, µM (titrated, usually from 41.8 µM), for the others: at the top dose activity change, negative = inhibition, actives largely listed as inhibitors. actives 3.4% (n = 340,000); further: potency means the concentration at half of the fitted maximal effect; on the % scale 0 is the no-effect control and ±100 the full control effect
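HCVcc-Cre virus at an moi near 0.5 was added right after compound to cells cultured 4 h from seeding (1,000 cells/well). Luciferase activity was determined 44 h later, 15 min after substrate addition at RT.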
* marks the source's active call; other numbers are inactive results; u = inconclusive; x = no result given; ! = a repeat was not active. Unless noted, the call rests on the fitted dose curve; in most records, active means well fitted curve in the direction sought with a large enough effect; inconclusive means small, poorly fitted or top-dose-only effect, or another doubt; inactive means no such curve, though single readings can be large; an effect the other way counts as inactive or inconclusive.

SMILES	HCMV antiviral	Pf growth 48h	Sm TGR block	Pf growth 96h	SARS PLP yeast	HCV inh
CCN(C(=S)NC(=O)C1CC1)c1ccccc1	-14	1%	0%	50%	0%	14%
OC(c1ccc(F)c(F)c1)c1ncc(-c2ccc(F)cc2)[nH]1 (configuration not stated)	8	x	x	x	x	x
COc1cc(CNc2ccc(N3CCCCC3)cc2)ccc1OCC(=O)NC(C)(C)C	-86*	8%	u	5.2µM*	-8%	10µM*
CCCCc1ccccc1NC(=S)NC1CCCC1	-66*	9.3µM*	-1%	u	7%	-26%
CN(C)c1ccc(C(c2nnnn2C(C)(C)C)N2CCN(C(=O)c3ccco3)CC2)cc1 (configuration not stated)	50	7%	16µM*	-13%	1%	26%
Cc1ccc(C2=NNC(=O)C(c3ccc(Cl)cc3)C2)cc1 (configuration not stated)	-24	-6%	1%	x	-2%	-10%
CCCCNC(=O)c1nc2ccccc2nc1-c1ccc(F)cc1	-2	x	x	x	x	x
N#CC1=C(N)C(C#N)(C#N)C(c2cccnc2)C2CC(c3ccccc3)CC=C12 (configuration not stated)	x	u	u	12µM*	-23%	-17%
Cc1nc2ccc(NC(=O)c3cc(S(=O)(=O)N4CCOCC4)ccc3C)cc2s1	-10	x	-19%	9.3µM*	3%	u
Cc1cncn1CCc1nc2c3ccccc3nc(SCC(=O)Nc3cccc(Cl)c3)n2n1	-105*!	u	7%	1%	15%	u
CCC(C)(C)n1nnnc1C(c1cc2ccc(OC)cc2[nH]c1=O)N1CCc2ccccc21 (configuration not stated)	13	5.2µM*	35µM*	32%	-1%	10%
COc1ccc(NC(=O)c2ccc(-c3csc(C)n3)cc2)cc1	u	100%	10%	9%	-4%	7.1µM*
C[C@@H]1CN([C@H](C)CO)C(=O)Cc2cc(NC(=O)Nc3ccccc3)ccc2O[C@@H]1CN(C)C(=O)Nc1ccc2c(c1)OCO2	3	x	x	x	3%	-13%
Cc1ccc(NC(=O)Nc2c(C)n(C)n(-c3ccccc3)c2=O)c(Cl)c1	-11	x	-4%	x	x	x
CCC(OC(=O)c1ccc(S(C)(=O)=O)c([N+](=O)[O-])c1)C(=O)NC1C2CC3CC(C2)CC1C3 (configuration not stated)	-95*	x	x	x	x	x
O=C(Nc1noc2ccccc12)c1ccc(F)cc1	107	x	-2%	x	x	x
O=C(NC(Nc1ncccn1)C(=O)c1ccccc1)c1ccccc1 (configuration not stated)	11	37%	3%	-11%	4%	10%
COc1cc(C2C(C#N)=C(N)OC3=C2C(=O)CC(C)(C)C3)ccc1OCCN1CCOCC1 (configuration not stated)	u	16%	-26%	56%	0%	-5%
COC(=O)c1cccc(NC(=O)CSc2nc3cccnc3n2C)c1	u	u	-1%	x	5%	14µM*
O=C(c1cc(-c2ccncc2)nc2ccccc12)N1CCN(c2ccccn2)CC1	14	-26%	-2%	1%	10%	-11%
Cc1ccc(N2CC(C(=O)NCc3ccc(C)n3C)CC2=O)cc1 (configuration not stated)	-27	21%	40µM*	58%	-1%	2%
CCn1c(SCc2nc3ccccc3s2)nnc1-c1cccs1	83	-18%	-12%	10µM*	u	-27%
COc1ccc(CC(NC(C)=O)C(=O)NC2CCN(S(=O)(=O)c3ccc(NC(C)=O)cc3)CC2)cc1OC (configuration not stated)	u	0%	0%	13µM*	0%	1%
